The values that follow come from PubChem BioAssay.

Molecules are shown by their SMILES.

Tested on in one assay: not listed separately
The assay can be described thus: probe aNOTCH2 binding on compound microarray – biochemical, small-molecule microarray, 635/667 nm fluorescence, primary screen (AID 1121).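 Note: score merges feature fluorescence read at 667 nm with its signal to noise.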 Particulars: higher = more signal.
As for `Cc1ccc(S[C@]2(C(=O)NCCCN(C)C)CC(=O)N(Cc3ccccc3)[C@@H]2c2ccc(CO)cc2I)cc1`, the composite z-score was -0.0771. Still for that read-out and setting: the figure for `COc1ccc([C@H]2C[C@H]3C(Br)=C[C@]2(OC)C(=O)[C@]32CO2)cc1` is -0.161. In turn, `COC(=O)[C@H]1[C@@H]2COc3ccccc3[C@H]2N[C@H]1C(=O)OC` yielded a composite z-score of -0.135. The compound `C=CC[C@]1(C(N)=O)N=C(c2ccc(OCCCO)cc2)O[C@H]1c1ccccc1CN=[N+]=[N-]` yielded a composite z-score of -0.0785. For `CC(C)[Si](OCC[C@H]1O[C@]2(C(=O)N(Cc3ccccc3)c3ccccc32)[C@@H](C)[C@@H]1[Si](C)(C)O)(C(C)C)C(C)C`, the composite z-score was -0.148.

As to `CC(C)[Si](OCCCNS(=O)(=O)c1ccc(Br)cc1)(C(C)C)C(C)C`, the composite z-score is -0.0877. `C=CCOC(=O)[C@@H]1[C@H]2C(=O)O[C@H](c3ccccc3)[C@H](c3ccccc3)N2[C@H](c2ccc(OCCOC(=O)[C@H]3C[C@H]4C(=O)N[C@@H](CCCCNC(C)=O)C(=O)N4[C@H]3c3ccc(O)cc3)cc2)[C@@]12C(=O)Nc1ccc(I)cc12` yielded a composite z-score of -0.0662. In the case of `C[C@]1(C(=O)NCCN2CCOCC2)c2ccccc2C(=O)N(Cc2ccccc2)[C@H]1c1ccc(CO)cc1`, the composite z-score is -0.154.

Regarding `C=CCN(C(=O)C1N(c2ccc(CCO)cc2)C(=O)C2C(C(=O)O)C3C=CC21O3)C(C)(C)C` (configuration not stated), the composite z-score was -0.171. For the compound `CCOC(=O)C[C@H]1[C@H](OC(=O)Cc2ccc3c(c2)OCO3)[C@@H](NC(=O)c2ccc3ccccc3c2)c2cc(OCCCO)ccc2N1C(=O)Cc1ccc(OC)cc1`, the composite z-score is -0.0846. In turn, `COc1ccc([Si](C)(C)[C@H]2[C@H](CCO)O[C@@]3(C(=O)N(Cc4ccc(N5CCCCC5=O)cc4)c4ccccc43)[C@@H]2C)cc1` gave a composite z-score of -0.0846. On the same count and under the same terms, the figure for `COc1cc(CO)cc(I)c1O[C@H]1C=C(C(=O)NCCO)C[C@@H](N(CC2CCCCC2)C(=O)c2cc3ccccc3oc2=O)[C@@H]1O` is -0.12; for `COC(=O)C1=CC(c2ccc(CO)cc2)=CC(C2CC2)N(Cc2sc3ccccc3c2Cl)C=C1C(=O)OC` (configuration not stated) it is 0.101. In turn, `CSCC[C@@H]1NC(=O)CC=C[C@@H](C)COC(=O)[C@H](CCSC)NC(=O)CC=C[C@@H](C)COC1=O` showed a composite z-score of -0.135. Still for that read-out and setting: the figure for `COC(=O)[C@@]1(Cc2ccc(OC)cc2)[C@H]2c3cc(C(=O)N(C)C)n(CCc4ccc(OC)c(Br)c4)c3C[C@H]2CN1C(=O)c1ccccc1` is 0.395; for `COCC(=C=CC[C@H](O)c1ccc(OCCO)cc1)C[C@H](O)c1ccccn1` it is -0.0942; for `O=C(NCc1ccccc1)[C@@]1(Cc2ccccc2)COC(c2ccc(OCCCO)cc2)=N1` it is -0.0063. For `CO[C@@H]1COC(=O)[C@H](C)NC(=O)CC=C[C@@H](C)[C@H](OC)COC(=O)[C@H](C)NC(=O)CC=C[C@H]1C`, the composite z-score was -0.124. Regarding `CCCC=C(CCC)[C@@H](NS(=O)(=O)c1ccc(C(F)(F)F)cc1)c1ccc(-c2ccccc2)cc1`, the composite z-score was -0.0467. For the compound `CC(C)(C)OC(=O)CC[C@]1(C(=O)N2CCCCC2)N=C(c2ccc(OCCCO)cc2)O[C@H]1c1ccccc1`, the composite z-score is -0.127.

`CC(=O)NCCCC[C@@H]1NC(=O)[C@@H]2C[C@H](C(=O)NCCCCCNC(=O)CS)[C@H](c3ccc(O)cc3)N2C1=O` had a composite z-score of -0.203. The compound `C=CCC(OC(C)=O)[C@@H]1[C@@H](N(Cc2ccc(-c3cccc(C(F)(F)F)c3)o2)C(=O)Cc2ccc(F)cc2)c2cc(OCCCO)ccc2N1C(=O)c1ccc(-c2ccccc2)cc1` (some centres not stated) registered a composite z-score of -0.154. Same read-out and setting: the figure for `CO[C@]12C=C(Br)[C@@H](C[C@@H]1c1ccccc1)[C@@]1(CO1)C2=O` is -0.11. Consider `COCCOC(=O)N1C(=O)[C@@]2(c3cc(C#CCC(C(=O)OC)C(=O)OC)ccc31)[C@H](c1ccccc1OCCO)N1[C@H](c3ccccc3)[C@H](c3ccccc3)OC(=O)[C@H]1[C@@H]2C(=O)N1CCCCCCC1`, for which the composite z-score worked out at 0.36. The same measure, in the same setting: in the case of `CCOC(=O)C1=CC[C@@H](c2ccccc2)N(S(=O)(=O)c2ccc(C)cc2)[C@H]1C` it was 0.0832; in that of `O=C1c2ccccc2[C@](Cc2ccccc2I)(C(=O)NCC(F)(F)F)[C@H](c2ccc(CO)cc2)N1Cc1ccccc1C(F)(F)F`, -0.175.

The next assay concerns the target Carbonic anhydrase 2 (Homo sapiens) (UniProt P00918). In words: compounds binding carbonic anhydrase 2 – biochemical, small-molecule microarray, Alexa647-labelled CAII, profiling panel (AID 1122). Particulars: CAII-A647 binding fluorescence, higher = more signal.
With `CCCC=C(CCC)[C@@H](NS(=O)(=O)c1ccc(-c2ccccc2)cc1)c1ccc(C(=O)OC)cc1`, the composite z-score was -0.291. On the same count and under the same terms, the figure for `COc1ccc([Si](C)(C)[C@@H]2[C@@H](CC(=O)N(CCO)Cc3ccccc3)O[C@]3(C(=O)N(Cc4cccc(N5CCC5=O)c4)c4ccccc43)[C@H]2C)cc1` is 0.401; for `CCC1=C2CN(Cc3ccccc3Br)[C@@H]([C@@H](O)Cc3ccccc3)C2C=CCC1` (some centres not stated) it is 0.366; for `CO[C@H]1COC(=O)[C@H](C)COC(=O)[C@H](Cc2ccccc2)NC(=O)CC=C[C@H]1C` it is -0.612. `Cc1ccc(S[C@]2(C(=O)NC3CC3)CC(=O)N(Cc3cc(C(F)(F)F)cc(C(F)(F)F)c3)[C@@H]2c2ccc(CO)cc2)cc1` had a composite z-score of 0.375. Take `CCCC[C@@H]1C[C@H]1[C@@H](NC(=O)c1cccs1)c1ccc(Cl)cc1`: the composite z-score was -0.346.

Turning to `COC(=O)C(CC#Cc1ccc2c(c1)[C@]1(C(=O)N2)[C@H](C(=O)N2CCCCCCC2)[C@H]2C(=O)O[C@H](c3ccccc3)[C@H](c3ccccc3)N2[C@@H]1c1ccc(O)cc1)C(=O)OC`, the composite z-score was -0.59.

`CC(C)N1CC=CC23O[C@@H]4/C=C\CCCOC(=O)C4[C@H]2C(=O)N(CCO)[C@@H]3C1=O` (some centres not stated) showed a composite z-score of 0.893.

`O=C1O[C@H](c2ccccc2)[C@H](c2ccccc2)N2[C@H]1[C@@H](C(=O)NC[C@H](O)c1ccccc1)[C@]1(C(=O)Nc3ccc(C#CC4=CCCCC4)cc31)[C@H]2c1ccc(OCCO)cc1` registered a composite z-score of 0.522.

For the compound `Cc1ccc(S[C@]2(C(=O)NC(C)C)CC(=O)N(C3Cc4ccccc4C3)[C@@H]2c2ccc(CO)cc2)cc1`, the composite z-score is 0.81. `Cc1ccc(S[C@]2(C(=O)NCCCN(C)C)CC(=O)N(Cc3ccccc3)[C@@H]2c2ccc(CO)cc2I)cc1` registered a composite z-score of 0.688. The same measure, in the same setting: in the case of `COc1ccc([C@H]2C[C@H]3C(Br)=C[C@]2(OC)C(=O)[C@]32CO2)cc1` it was 0.545; in that of `COC(=O)[C@H]1[C@@H]2COc3ccccc3[C@H]2N[C@H]1C(=O)OC`, 0.414. The same measure, in the same setting: the figure for `C=CC[C@]1(C(N)=O)N=C(c2ccc(OCCCO)cc2)O[C@H]1c1ccccc1CN=[N+]=[N-]` is 0.856. `CC(C)[Si](OCC[C@H]1O[C@]2(C(=O)N(Cc3ccccc3)c3ccccc32)[C@@H](C)[C@@H]1[Si](C)(C)O)(C(C)C)C(C)C` displayed a composite z-score of 0.191. In turn, `CC(C)[Si](OCCCNS(=O)(=O)c1ccc(Br)cc1)(C(C)C)C(C)C` returned a composite z-score of 0.0774. Turning to `C=CCOC(=O)[C@@H]1[C@H]2C(=O)O[C@H](c3ccccc3)[C@H](c3ccccc3)N2[C@H](c2ccc(OCCOC(=O)[C@H]3C[C@H]4C(=O)N[C@@H](CCCCNC(C)=O)C(=O)N4[C@H]3c3ccc(O)cc3)cc2)[C@@]12C(=O)Nc1ccc(I)cc12`, the composite z-score is 0.374. The compound `C[C@]1(C(=O)NCCN2CCOCC2)c2ccccc2C(=O)N(Cc2ccccc2)[C@H]1c1ccc(CO)cc1` gave a composite z-score of 0.733. Compound `C=CCN(C(=O)C1N(c2ccc(CCO)cc2)C(=O)C2C(C(=O)O)C3C=CC21O3)C(C)(C)C` (configuration not stated) yielded a composite z-score of 0.971.

Consider `CCOC(=O)C[C@H]1[C@H](OC(=O)Cc2ccc3c(c2)OCO3)[C@@H](NC(=O)c2ccc3ccccc3c2)c2cc(OCCCO)ccc2N1C(=O)Cc1ccc(OC)cc1`, for which the composite z-score stood at 0.0553. For the compound `COc1ccc([Si](C)(C)[C@H]2[C@H](CCO)O[C@@]3(C(=O)N(Cc4ccc(N5CCCCC5=O)cc4)c4ccccc43)[C@@H]2C)cc1`, the composite z-score stood at 0.596. As to `COc1cc(CO)cc(I)c1O[C@H]1C=C(C(=O)NCCO)C[C@@H](N(CC2CCCCC2)C(=O)c2cc3ccccc3oc2=O)[C@@H]1O`, the composite z-score was -0.0979. Same read-out and setting: in the case of `COC(=O)C1=CC(c2ccc(CO)cc2)=CC(C2CC2)N(Cc2sc3ccccc3c2Cl)C=C1C(=O)OC` (configuration not stated) it was 0.866; in that of `CSCC[C@@H]1NC(=O)CC=C[C@@H](C)COC(=O)[C@H](CCSC)NC(=O)CC=C[C@@H](C)COC1=O`, -0.342. The compound `COC(=O)[C@@]1(Cc2ccc(OC)cc2)[C@H]2c3cc(C(=O)N(C)C)n(CCc4ccc(OC)c(Br)c4)c3C[C@H]2CN1C(=O)c1ccccc1` registered a composite z-score of 0.718. As for `COCC(=C=CC[C@H](O)c1ccc(OCCO)cc1)C[C@H](O)c1ccccn1`, the composite z-score worked out at 0.603.

`O=C(NCc1ccccc1)[C@@]1(Cc2ccccc2)COC(c2ccc(OCCCO)cc2)=N1` displayed a composite z-score of 0.504. The compound `CO[C@@H]1COC(=O)[C@H](C)NC(=O)CC=C[C@@H](C)[C@H](OC)COC(=O)[C@H](C)NC(=O)CC=C[C@H]1C` returned a composite z-score of -0.305. Consider `CCCC=C(CCC)[C@@H](NS(=O)(=O)c1ccc(C(F)(F)F)cc1)c1ccc(-c2ccccc2)cc1`, for which the composite z-score worked out at 0.279. As to `CC(C)(C)OC(=O)CC[C@]1(C(=O)N2CCCCC2)N=C(c2ccc(OCCCO)cc2)O[C@H]1c1ccccc1`, the composite z-score amounted to 0.741. The same measure, in the same setting: in the case of `CC(=O)NCCCC[C@@H]1NC(=O)[C@@H]2C[C@H](C(=O)NCCCCCNC(=O)CS)[C@H](c3ccc(O)cc3)N2C1=O` it was 0.497; in that of `C=CCC(OC(C)=O)[C@@H]1[C@@H](N(Cc2ccc(-c3cccc(C(F)(F)F)c3)o2)C(=O)Cc2ccc(F)cc2)c2cc(OCCCO)ccc2N1C(=O)c1ccc(-c2ccccc2)cc1` (some centres not stated), -0.215. `CO[C@]12C=C(Br)[C@@H](C[C@@H]1c1ccccc1)[C@@]1(CO1)C2=O`: the composite z-score was 0.143. In the case of `COCCOC(=O)N1C(=O)[C@@]2(c3cc(C#CCC(C(=O)OC)C(=O)OC)ccc31)[C@H](c1ccccc1OCCO)N1[C@H](c3ccccc3)[C@H](c3ccccc3)OC(=O)[C@H]1[C@@H]2C(=O)N1CCCCCCC1`, the composite z-score was 0.488.

In turn, `CCOC(=O)C1=CC[C@@H](c2ccccc2)N(S(=O)(=O)c2ccc(C)cc2)[C@H]1C` showed a composite z-score of 0.671. For the compound `O=C1c2ccccc2[C@](Cc2ccccc2I)(C(=O)NCC(F)(F)F)[C@H](c2ccc(CO)cc2)N1Cc1ccccc1C(F)(F)F`, the composite z-score turned out to be 0.411.
